Source: PubChem BioAssay (National Center for Advancing Translational Sciences (NCATS))
Shown are actives, neighbours in structure and some others; about 18% of the full set was active somewhere.
DT40 TDP1 no CPT – qHTS for Inhibitors of human tyrosyl-DNA phosphodiesterase 1 (TDP1): qHTS in cells in absence of CPT; DT40 Tdp1-/- hTDP1 cells, no CPT, ATP luminescence, 48 h; Potency, µM (series often up to 46.2 µM), hits mostly inhibitors; 420,000 tested, 15% active; AID 686978, 2013; further: nearly all actives have a fitted effect of over 55% in size
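Growth of hTDP1-complemented DT40 Tdp1-knockout cells is measured by ATP luminescence after at least 48 hr compound exposure at 37 °C, with DMSO substituting for the 20 nM CPT used in the parallel screen.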
TDP1 block – qHTS Assay for Inhibitors of Tyrosyl-DNA Phosphodiesterase (TDP1) | Tyrosyl-DNA phosphodiesterase 1 (Homo sapiens), Q9NUW8 | recombinant TDP1, AlphaScreen DNA substrate cleavage | Potency, µM (top dose mostly 130 µM), hits mostly inhibitors | 350,000 tested, 0.28% active; further: nearly all actives have a fitted effect of over 40% in size
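Steps: enzyme plus compound, 15 min RT; add biotin/phosphotyrosine-FITC oligonucleotide (15 nM final), react 5 min; add donor/acceptor beads (10 ug/ml final), 10 min; read AlphaScreen. Tdp1 at 1 nM final.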
CtBP-E1A blk – qHTS Assay for Inhibitors of the CtBP/E1A Interaction | CtBP / adenovirus E1A interaction (AlphaScreen) | AlphaScreen GST-E1A/His-CtBP binding, 1536-well; stronger effect = lower value | activity change, % (test concentration not listed) | 340,000 tested, 0.49% active | AID 651724, 2012; in the data active means activity change below about -65%; inconclusive means mostly about -30% to -63%
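Steps: dispense buffer (Tris pH 8.0, NaCl 300 mM, TCEP 1 mM, BSA, Tween 20); add 5X protein mix (GST-E1A, His-CtBP, 125 nM each); pin 23 nL compound; 2 h at 37 °C, dark; add 5X beads (50 ug/mL); 1 h; read.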
IL1B secr inh – qHTS for Inhibitors of Inflammasome Signaling: IL-1-beta AlphaLISA Primary Screen; activity change, % at 57.5 µM; THP-1 LPS/ATP IL-1B secretion, AlphaLISA, 16 h; stronger effect = lower value; 360,000 tested, 4.7% active; AID 743279, 2014; in the data active means activity change below about -50%; inconclusive means mostly about -30% to -49%
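Secreted IL-1B measured by AlphaLISA bead assay after 16 h compound exposure of THP-1 cells; compounds (final up to 57.5 uM) added 1 h before LPS (250 ng/mL) and ATP (1.25 mM) stimulation; lower signal means less secretion.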
Six1-Eya2 inh – qHTS Assay for Inhibitors of the Six1/Eya2 Interaction. Homeobox protein SIX1 (Homo sapiens) + Protein phosphatase EYA2 (Homo sapiens), …. AlphaScreen GST-Six1/His-Eya2 binding, biochemical; stronger effect = lower value. activity change, % (concentration not given with the values). 360,000 tested, 0.56% active. AID 651725, 2012; in the data active means activity change below about -65%; inconclusive means mostly about -30% to -63%
Target sequence (O00167 whole entry, looked up): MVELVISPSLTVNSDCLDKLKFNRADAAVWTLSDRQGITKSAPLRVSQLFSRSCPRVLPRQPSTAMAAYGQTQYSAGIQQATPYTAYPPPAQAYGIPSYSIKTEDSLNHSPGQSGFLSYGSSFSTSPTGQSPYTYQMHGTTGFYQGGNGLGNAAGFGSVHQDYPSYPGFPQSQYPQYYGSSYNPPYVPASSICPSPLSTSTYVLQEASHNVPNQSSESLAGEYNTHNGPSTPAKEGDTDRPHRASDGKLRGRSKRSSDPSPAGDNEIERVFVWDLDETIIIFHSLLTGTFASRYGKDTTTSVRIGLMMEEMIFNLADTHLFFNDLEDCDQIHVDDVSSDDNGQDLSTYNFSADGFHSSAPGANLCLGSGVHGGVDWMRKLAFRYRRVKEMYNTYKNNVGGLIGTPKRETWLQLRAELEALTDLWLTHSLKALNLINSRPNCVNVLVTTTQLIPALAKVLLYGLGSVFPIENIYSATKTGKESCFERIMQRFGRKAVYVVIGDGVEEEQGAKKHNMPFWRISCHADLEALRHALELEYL
Target sequence (Q15475 whole entry, looked up): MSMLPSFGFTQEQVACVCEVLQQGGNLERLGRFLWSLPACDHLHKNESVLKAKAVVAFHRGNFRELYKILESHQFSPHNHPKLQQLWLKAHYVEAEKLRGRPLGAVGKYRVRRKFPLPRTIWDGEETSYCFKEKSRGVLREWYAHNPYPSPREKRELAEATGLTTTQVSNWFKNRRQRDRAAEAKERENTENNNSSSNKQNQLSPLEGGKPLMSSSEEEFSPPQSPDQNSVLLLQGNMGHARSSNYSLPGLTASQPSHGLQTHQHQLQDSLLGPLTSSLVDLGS
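GST-Six1 + His-Eya2 (5X stock: 250/500 nM); Tris pH 8.0, 300 mM NaCl, 0.05% BSA, 0.02% Tween 20; GSH donor/Ni acceptor beads; 1 h 37 °C dark; AlphaScreen readout.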
TDP1 cell CPT – qHTS for Inhibitors of human tyrosyl-DNA phosphodiesterase 1 (TDP1): qHTS in cells in presence of CPT. chicken DT40 Tdp1-/-;hTDP1 cells + 20 nM CPT, ATP luminescence, 48 h. Potency, µM (top dose mostly 46.2 µM), usual class: inhibitors. 420,000 tested, 12% active; further: nearly all actives have a fitted effect of over 55% in size
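Cell growth measured by CellTiter-Glo luminescence after a minimum 48 h, 37 C compound exposure with 20 nM CPT in Tdp1-knockout DT40 cells stably expressing hTDP1, seeded 400/well; qHTS titration format.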
Each line names hits and unclear results; the compound was inactive in the other large screens. Unless noted, the call rests on the fitted dose curve; in most records, active means well fitted curve in the direction sought with a large enough effect; inconclusive means small, poorly fitted or top-dose-only effect, or another doubt; inactive means no such curve, though single readings can be large; an effect the other way counts as inactive or inconclusive.

O=[N+]([O-])c1ccc(N2CCN(Cc3cccc([N+](=O)[O-])c3)CC2)cc1	DT40 TDP1 no CPT 4.11µM, IL1B secr inh -62.0, TDP1 cell CPT inconclusive (no result: TDP1 block)
CCC1Nc2ncnc(N3CCN(c4ccccn4)CC3)c2N(Cc2ccc(Cl)cc2)C1=O (stereo not given)	DT40 TDP1 no CPT inconclusive, IL1B secr inh -59, TDP1 cell CPT inconclusive
N#Cc1ccccc1OCC(=O)N1CCc2ccccc2C1	none
CC1CCN(CCCNc2cc(NCCO)c([N+](=O)[O-])c3nonc23)CC1	none (no result: TDP1 block)
CNC(=O)NC(=O)C(NC1CCCc2ccccc21)c1ccccc1 (stereo not given)	none
O=C1CC(Sc2nnc(-c3ccccc3)o2)C(=O)N1c1ccccc1 (stereo not given)	DT40 TDP1 no CPT 4.61µM, TDP1 cell CPT 2.91µM
O=C(NCc1cccnc1)c1cc(C2CCCN(S(=O)(=O)c3cccc4cccnc34)C2)on1 (stereo not given)	DT40 TDP1 no CPT 21µM, TDP1 cell CPT 23µM (no result: TDP1 block)
COc1ccc(C(=O)NC2CCN(C(=S)Nc3cc(C)ccc3C)CC2)cc1	none
O=S(=O)(Nc1nc2ccccc2nc1NCC1CCCO1)c1cccc(Cl)c1 (stereo not given)	DT40 TDP1 no CPT 16µM, TDP1 cell CPT inconclusive
COc1ccc(NC(=S)Nc2cccc3cnccc23)cc1	none
C=CCn1c(SCC(=O)N2CCOCC2)nc2sc3c(c2c1=O)CCCC3	DT40 TDP1 no CPT 18µM, IL1B secr inh -77, TDP1 cell CPT inconclusive
CCn1cc(C(=O)OCC(=O)Nc2c(C)cccc2C)c(=O)c2ccc(C)nc21	DT40 TDP1 no CPT 23µM, TDP1 cell CPT 16µM
COCC(C)NC(=O)c1cnn2c(C(F)F)cc(-c3ccccc3)nc12 (stereo not given)	DT40 TDP1 no CPT inconclusive (no result: CtBP-E1A blk, IL1B secr inh, Six1-Eya2 inh)
Cc1cccc(NC(=O)COC(=O)c2ccc3c(=O)n4c(nc3c2)CCC4)c1	none
Cc1ccc(S(=O)(=O)n2ccc3cccnc32)cc1	IL1B secr inh inconclusive
COC(=O)[C@]12CCCCC=C1N(Cc1ccccc1)C(=O)[C@H](CC(=O)NCC1CCCCC1)C2	DT40 TDP1 no CPT inconclusive, TDP1 cell CPT 16.4µM (no result: TDP1 block)
CC(=O)c1ccc(N(CC(=O)Nc2cc(C)on2)S(=O)(=O)c2ccc(C)cc2)cc1	DT40 TDP1 no CPT inconclusive
Cc1cc(=O)oc2cc(OCC(=O)Nc3ccccc3C(=O)O)ccc12	none (no result: TDP1 block)
COc1ccc(NS(=O)(=O)c2cn(C)c(=O)n(C)c2=O)cc1	none
Clc1ccc(OCCSc2ncccn2)c2ccccc12	none (no result: TDP1 block)
Cc1cc(C(=O)COc2cccnc2[N+](=O)[O-])c(C)n1Cc1ccco1	DT40 TDP1 no CPT 25.9µM, TDP1 cell CPT inconclusive
O=C(CSc1nc(-c2ccc(F)cc2)[nH]c1-c1ccccc1)Nc1ccccc1	DT40 TDP1 no CPT 12µM, TDP1 cell CPT 18µM (no result: CtBP-E1A blk, IL1B secr inh, Six1-Eya2 inh)
Cc1c(CCOC(=O)CC23CC4CC(CC(C)(C4)C2)C3)sc[n+]1CC(=O)c1ccccc1	DT40 TDP1 no CPT 16µM, IL1B secr inh -81, TDP1 cell CPT 16µM
CCC1NC(C(=O)O)Cc2c1[nH]c1ccccc21 (stereo not given)	DT40 TDP1 no CPT 9.2µM, TDP1 cell CPT 7.31µM (no result: TDP1 block)
Oc1ccc(/C=N/NC(=S)Nc2cccnc2)c(O)c1O	DT40 TDP1 no CPT 15µM, CtBP-E1A blk -93, Six1-Eya2 inh -89, TDP1 cell CPT 9.2µM (no result: TDP1 block)
O=C(NCc1cccc(Cl)c1)c1cnn2c1NC(c1ccco1)CC2C(F)(F)F (stereo not given)	DT40 TDP1 no CPT 16µM, IL1B secr inh -53, TDP1 cell CPT 18µM
